Activity calls are given as the source filed them. No rule for the calls is given here.
Target: Pantothenate synthetase (Mycobacterium tuberculosis (strain ATCC 25618 / H37Rv)) (UniProt P9WIL5)
Experiment: Coupled enzyme confirmation of inhibitors against recombinant Mtb PanC (AID 375);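 also: 0% = full reaction with vehicle and 100% = no enzyme background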
Conditions: coupled enzyme assay; at 10 µM, active compounds read high

Sequence of Pantothenate synthetase (Mycobacterium tuberculosis (strain ATCC 25618 / H37Rv)) (P9WIL5 whole entry, looked up): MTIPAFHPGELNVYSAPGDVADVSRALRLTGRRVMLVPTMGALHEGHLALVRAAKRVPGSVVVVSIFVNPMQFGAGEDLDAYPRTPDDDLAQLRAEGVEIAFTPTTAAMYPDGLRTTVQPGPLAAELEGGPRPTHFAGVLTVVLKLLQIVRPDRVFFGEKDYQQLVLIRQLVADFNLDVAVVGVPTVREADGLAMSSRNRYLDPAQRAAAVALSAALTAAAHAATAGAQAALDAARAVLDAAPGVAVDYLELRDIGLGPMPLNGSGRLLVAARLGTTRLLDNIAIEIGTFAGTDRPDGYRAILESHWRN

SMILES	inhibition
COC(=O)CS(=O)(=O)c1nnc([C@H](Cc2ccccc2)NC(=O)OC(C)(C)C)o1	1% (inactive)
c1ccc(CC2CCN(Cc3nc(-c4ccccc4)no3)CC2)cc1	3% (inactive)
COCCN1CN(S(=O)(=O)c2ccccc2)c2nc3ccccc3nc21	0% (inactive)
COc1ccc(C(=O)NCc2nnc(SCC(=O)Nc3cc(C)cc(C)c3)o2)cc1OC	0% (inactive)
O=C(Cn1cnc2c(cnn2-c2ccc(F)cc2)c1=O)N1CCN(c2ccccc2)CC1	0% (inactive)
Cc1noc(C)c1S(=O)(=O)N1CCC(C(=O)Nc2ccccn2)CC1	4% (inactive)
CCOc1ccc(-c2nc(S(=O)(=O)c3ccccc3)c(NCc3cccnc3)o2)cc1	0% (inactive)
O=C(Nc1ncnc2sc3c(c12)CCCCC3)c1ccco1	10% (inactive)
CCOC(=O)c1cccc(NC(=O)CSc2nnc(-c3cccnc3)n2CC)c1	0% (inactive)
O=c1c2ccccc2nc(SCc2cccc(F)c2)n1Cc1ccco1	4% (inactive)
CC(NC(=O)Nc1ccccc1)C(c1cccs1)N1CCOCC1 (stereo not given)	0% (inactive)
O=C(OCc1ccc2c(c1)OCO2)c1ccc(S(=O)(=O)N2CCCCC2)cc1	0% (inactive)
O=C(c1ccccc1)c1ccc(N2CCOCC2)c(NC(=O)c2ccco2)c1	11% (inactive)
CCNc1nc(N2CCCCC2)nc(-n2nnc(C(=O)OCC)c2C)n1	2% (inactive)
COc1ccc(CNc2ccc(C(=O)O)cc2)cc1	0% (inactive)
CCOC(=O)C1CCCN(CC(=O)NC2CC2)C1 (stereo not given)	6% (inactive)
C=CCn1c(N)c(C(=O)OC(C)(C)C)c2nc3ccccc3nc21	1% (inactive)
O=C(NCC(c1cccnc1)N1CCN(c2ccccc2)CC1)c1ccc2c(c1)OCO2 (stereo not given)	0% (inactive)
CN(CC(=O)Nc1nccs1)S(=O)(=O)c1ccc(F)cc1	0% (inactive)
Cc1noc(NS(=O)(=O)c2ccc(N3C(=O)c4ccccc4C3=O)cc2)c1C	3% (inactive)

SMILES	inhibition
CCOC(=O)N1CCN(c2c(NCCCOC(C)C)c(=O)c2=O)CC1	4% (inactive)
COC(=O)c1ccccc1NC(=O)c1cnc2sccn2c1=O	5% (inactive)
Cc1nnc(SCC2=C(C(=O)O)N3C(=O)[C@@H](NC(=O)Cn4cnnn4)[C@H]3SC2)s1	0% (inactive)
CCOc1cc(S(=O)(=O)NCc2ccccn2)c(C)cc1C	0% (inactive)
O=C(NCCN1C(=O)C2C3C=CC(C3)C2C1=O)Nc1ccccn1 (stereo not given)	0% (inactive)
CCOc1ccc(C2C(C#N)=C(N)Oc3cc(C)n(Cc4ccco4)c(=O)c32)cc1OC (stereo not given)	2% (inactive)
CC(C)N(C(=O)COC(=O)c1ccc(O)cc1)C(C)C	1% (inactive)
O=C(CN(Cc1cccs1)C(=O)CNS(=O)(=O)c1ccccc1)NCc1ccco1	3% (inactive)
Cn1c(-n2c(-c3ccco3)nc3ccccc3c2=O)nc2ccccc21	2% (inactive)
Cc1ccccc1OCc1nnc(SCC(=O)NCc2ccccc2)n1C	0% (inactive)
COc1nc(Oc2ccc(=O)n(C)n2)nc(N(C)C)n1	4% (inactive)
COc1ccc(-c2nnc(SCC(=O)c3cc(C)n(Cc4cccs4)c3C)o2)cc1	0% (inactive)
O=C(CCC(=O)N(c1cccc(F)c1)C(C(=O)NC1CCCC1)c1ccncc1)Nc1cccnc1 (stereo not given)	0% (inactive)
Nc1c(C(=O)NCCc2ccccc2)nnn1Cc1ccccc1	0% (inactive)
Nc1sccc1C(=O)c1ccccc1	4% (inactive)
COc1ccccc1Nc1ncnc2c1cnn2-c1cccc(C)c1	0% (inactive)
COC(=O)C1=C(N)Oc2cc(C)[nH]c(=O)c2C1c1ccncc1 (stereo not given)	0% (inactive)
O=C(CN(c1ccc(F)cc1)S(=O)(=O)c1ccc2c(c1)OCCO2)Nc1cccnc1	0% (inactive)
COc1cccc(S(=O)(=O)Nc2cccnc2)c1	10% (inactive)
COC1CCCCC1Nc1cccc(SC)c1 (stereo not given)	0% (inactive)
